Screen size: about 69,000 compounds; about 420 (0.61%) showed an effect of 50% or more. The sample holds strong results, similar compounds and a random draw of the others, so the mix is not that of the screen.
These molecules were tested against T1, Histidine--tRNA ligase (Leishmania infantum) (UniProt A4I591) (assay: Leishmania infantum Histidine tRNA synthetase (LdHisRS)). Conditions: 30 µM.
T1 sequence (whole entry): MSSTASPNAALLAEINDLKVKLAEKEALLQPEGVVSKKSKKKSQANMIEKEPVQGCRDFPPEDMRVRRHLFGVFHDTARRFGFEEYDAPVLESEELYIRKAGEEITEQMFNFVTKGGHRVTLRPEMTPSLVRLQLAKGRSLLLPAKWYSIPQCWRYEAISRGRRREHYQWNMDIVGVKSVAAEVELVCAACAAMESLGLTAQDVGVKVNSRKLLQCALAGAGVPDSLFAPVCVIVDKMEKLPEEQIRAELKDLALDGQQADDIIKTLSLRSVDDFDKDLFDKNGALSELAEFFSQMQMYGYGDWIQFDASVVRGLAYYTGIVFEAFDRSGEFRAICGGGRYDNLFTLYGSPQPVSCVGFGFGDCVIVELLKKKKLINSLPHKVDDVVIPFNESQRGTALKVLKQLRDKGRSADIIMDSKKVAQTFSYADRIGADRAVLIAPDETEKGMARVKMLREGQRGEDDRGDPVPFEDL
Type: functional
Design: scale not given: in the data most compounds retested in dose-response had high values

Point of comparison: `Cc1occc1CN(C)C(=O)Nc1ccc(=O)n(C)c1`, Percent Effect 102%. Against it:
- COc1ccc(NC(=O)N(C)Cc2ccco2)cn1 — lower, 16%
- CN(Cc1ccco1)C(=O)Nc1ccc(=O)n(C)c1 — the same, 102%
- CN(Cc1cccs1)C(=O)c1ccc(=O)n(C)c1 — lower, 11.3%
- CS(=O)(=O)N[C@@H]1CN(C(=O)c2cccnc2)[C@@H]2CCCO[C@@H]21 — lower, 8.26%
- O=C([C@@H]1C[C@@H]2CCN(C3CCOCC3)C[C@@H]2O1)N1CCOCC1 — lower, 8.33%
- CC(=O)N1CCN(C(=O)C(C)Nc2ccc3ncsc3c2)CC1 (stereo not given) — lower, 28.9%
- CC(=O)N1CCN(C(=O)CNc2ccc3sccc3c2)CC1 — lower, 27.2%
- CC(=O)N1CCN(C(=O)CNc2ccc3ncsc3c2)CC1 — lower, 58.8%
- Cn1nc2c(cc1=O)CN(Cc1coc(-c3ccccc3)n1)CC2 — lower, 44.7%
- O=C1NCCN1C1CCN(Cc2coc(-c3ccc(F)cc3)n2)CC1 — lower, 9.82%
- Cc1ccc(-c2nc(CN3CCc4nn(C)c(=O)cc4C3)co2)cc1 — higher, 107%
- CN(C)CC1CN(Cc2coc(-c3cccs3)n2)CCO1 (stereo not given) — lower, 14.9%
- CC1CCCN(Cc2coc(-c3cccc(F)c3)n2)C1 (stereo not given) — lower, 13.7%
- O=C1NCCN1C1CCCN(Cc2coc(-c3cccs3)n2)C1 (stereo not given) — lower, 13.4%
- Cn1nc2c(cc1=O)CN(Cc1coc(-c3cccc(F)c3)n1)CC2 — lower, 90.3%
- Cn1nc2c(cc1=O)CN(Cc1coc(-c3ccc(F)cc3)n1)CC2 — lower, 90.3%
- O=C1NCCN1C1CCCN(Cc2coc(-c3ccc(F)cc3)n2)C1 (stereo not given) — lower, 24.6%
- Cn1nc2c(cc1=O)CN(Cc1coc(-c3cccs3)n1)CC2 — lower, 97.6%
- CCn1nc2c(cc1=O)CN(Cc1coc(-c3ccccc3)n1)CC2 — lower, 14.9%
- CCN1CCN(Cc2coc(-c3cccc(F)c3)n2)CC1 — lower, 21.9%
- Cc1cccc(S(=O)(=O)N2CC[C@H]3CO[C@H](CN(C)C)[C@H]3C2)c1 — lower, 0.917%
- Cc1ccc(CN2C[C@H](N(C)Cc3cncnc3)[C@H]3OCCC[C@H]32)o1 — lower, 15.4%
- O=C1CCCC2=C1C(c1ccc(F)cc1F)Nc1nonc1N2 (stereo not given) — lower, 14.6%
- Cc1ccccc1CN1C[C@@H]2CC[C@H](C1)N(CC1CCC1)C2=O — lower, 34.4%
- CCOCC(=O)N1C[C@@H]2CC[C@H](Oc3ccccc3)[C@@H]2C1 — lower, 26.3%
- O=C(CCNCc1cccc(O)c1)N1CCc2sccc2C1 — lower, 85%
- N#Cc1cccc(CNCCC(=O)N2CCc3sccc3C2)c1 — lower, 5.38%
- COc1ccc(CNCCC(=O)N2CCc3sccc3C2)cc1O — lower, 26.9%
- c1cnnc(N2CCCC(NCc3nc(-c4cccs4)no3)C2)c1 (stereo not given) — lower, 24.7%
- c1cnnc(N2CCCC(NCc3nc(-c4ccco4)no3)C2)c1 (stereo not given) — lower, 0.926%
- c1ccc(-c2noc(CNC3CCCN(c4cccnn4)C3)n2)nc1 (stereo not given) — lower, 67.7%
- Cc1cccc(CN2C[C@@H]3OCCN(CC(=O)N(C)C)[C@@H]3C2)c1 — lower, 13.5%
- O=C(c1ncccn1)N1C[C@@H]2COC[C@]2(COc2cccnc2)C1 — lower, 17.3%
- CS(=O)(=O)c1ccc(CN2C[C@H]3CC[C@@H]2CN(c2ncccn2)C3)cc1 — lower, 15%
- CCS(=O)(=O)N1CCC2(CC1)CC[C@@]1(C(=O)NC)CN(C(C)=O)C[C@@H]21 — lower, 19.7%
- CC(C)(C)C(=O)N1CC[C@H]2NC(=O)N(c3ccc(F)cc3)C(=O)[C@H]21 — lower, 19.4%
- Cc1nc([C@@H]2C[C@@H]3CCN(C(=O)c4ccnnc4)C[C@H]3O2)sc1C — lower, 18.4%
- CN(C)c1nc2c(c(N3CCc4c(c(CO)nn4C)C3)n1)CCNC2 — lower, 11.4%
- CC(Nc1nc(-c2ccccc2)nc2c1CCNCC2)c1cccnc1 (stereo not given) — lower, 16.4%
- c1ccc2c(c1)CCN(c1nc(-c3ccncc3)nc3c1CCNC3)C2 — lower, 101%
- c1ccc2c(c1)CCN(c1ncnc3sc4c(c13)CCNC4)C2 — lower, 15.1%
- CN(C)c1nc2c(c(N3CCc4ccccc4C3)n1)CCNC2 — lower, 58.6%
- Cc1cc2n(n1)CCN(c1nc(N(C)C)nc3c1CCNC3)C2 — lower, 36.7%
- Cc1cccc(=O)n1CCCNc1nc(N(C)C)nc2c1CCNC2 — lower, 35.3%
- c1ccc2c(c1)CN(c1ncnc3c1CCNC3)CCO2 — lower, 16.1%
- Cc1ccccc1N1CCN(c2nc(N(C)C)nc3c2CCNC3)CC1 — lower, 58.6%
- Cc1nc2c(c(N3CCN(c4ncccc4C(N)=O)CC3)n1)CCNC2 — lower, 12.9%
- CC(Nc1nc(-c2ccncc2)nc2c1CCNC2)c1ccccc1 (stereo not given) — lower, 54.1%
- CC(Nc1nc(-c2ccccc2)nc2c1CCNCC2)c1nccs1 (stereo not given) — lower, 19.7%
- CCOc1ccc(C(=O)N2C[C@H]3CC[C@@H]2CN(C)C3)cc1OCC — lower, 15.1%
- O=C1[C@H]2CN(S(=O)(=O)c3cccs3)C[C@H]2CN1CC1CC1 — lower, 21.4%
- CN(Cc1cncnc1)[C@@H]1CN(C(=O)c2ccco2)[C@@H]2CCCO[C@H]12 — lower, 17.3%
- CCC1=N[C@@]2(CC[C@@H]3CN(Cc4ccc(F)cc4)C[C@@H]32)C(=O)N1C — lower, 8.18%
- Cc1ccc(CN2CCN(C(=O)C3CCC3)[C@@H]3CS(=O)(=O)C[C@@H]32)cc1C — lower, 20.6%

Source: ChEMBL document CHEMBL3988442, “University of Dundee, Small-Polar-MMV Screening Library” (2021)
